Measured values as given in PubChem BioAssay AID1159580 (chemical genetic matrix, 2015).
The whole screen tested about 5,500 compounds, of which about 2,000 (36%) were called active. Roughly 18% stayed inconclusive and do not appear here. No stated cut-off is given here; in the data, active means normalized growth mostly below about 0.91 (no sharp cut-off); inconclusive means no clear call, values can overlap the other calls; inactive means mostly above about 0.92. The list shows a part of the results.

Assay: chemical genetic growth profiling, strain panel (AID 1159580);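 further: tested at 20 µM; growth read once vehicle control cultures reached saturation at 30 °C; 1 = growth at the plate median or of vehicle wells; lower values mean less growth of the strain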
Settings: S. cerevisiae deletion strains, growth OD

Measured: normalized growth

CN1CCc2ccccc2Cc2[nH]c3ccccc3c2CC1
inactive: locus YAL013W, strain DEP1, hits give low values 1.01 | locus YAL040C, strain CLN3, hits give low values 1.04 | locus YCL061C, strain MRC1 (second series), hits give low values 1.01 | locus YDR150W, strain NUM1, hits give low values 1.01 | locus YDR363W, strain ESC2, hits give low values 0.97 | locus YER002W, strain NOP16, hits give low values 0.996 | locus YGR078C, strain PAC10, hits give low values 0.994 | locus YNL128W, strain TEP1, hits give low values 1.01 | locus YNL153C, strain GIM3, hits give low values 1.03 | locus YNL175C, strain NOP13, hits give low values 1.01 | locus YNL197C, strain WHI3, hits give low values 1.01 | locus YNL224C, strain SQS1, hits give low values 0.996 | locus YNL322C, strain KRE1, hits give low values 1.02 | locus YOR083W, strain WHI5 (second series), hits give low values 0.998 | locus YPL055C, strain LGE1, hits give low values 1.01 | locus YPL241C, strain CIN2, hits give low values 1.01
